PPC-1+TRAIL kill: kills PPC-1 cancer cells in the presence of TRAIL; PPC-1 cells + TRAIL, ATPLite viability luminescence; cell killing (% activity), % at 4 µM or 5 µM; 220,000 tested, 0.41% active;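 active means cell killing above 50% in the first pass at 4 µM, then a duplicate retest at 5 µM averaging 50% or more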;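 further: plate controls were cells with TRAIL plus DMSO for no effect and medium-only wells lacking cells for full effect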
SENP6 block: blocks the human protease SENP6. Recombinant SENP6 catalytic domain, aminoluciferin luminescence. inhibition, % at 10 µM. 330,000 tested, 1.8% active;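 active means inhibition above about 50% at the single tested dose, limit read from the data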;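 further: plate controls were DMSO wells with enzyme for no effect and DMSO wells lacking enzyme for full effect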
SENP8 block-1: inhibitors of human SENP8 protease; purified SENP8, Z-RLRGG-aminoluciferin cleavage, luminescence; inhibition, % at 10 µM; 330,000 tested, 1.2% active; AID 2540; in the data active means inhibition above about 50%
Target sequence (Q96LD8 whole entry, looked up): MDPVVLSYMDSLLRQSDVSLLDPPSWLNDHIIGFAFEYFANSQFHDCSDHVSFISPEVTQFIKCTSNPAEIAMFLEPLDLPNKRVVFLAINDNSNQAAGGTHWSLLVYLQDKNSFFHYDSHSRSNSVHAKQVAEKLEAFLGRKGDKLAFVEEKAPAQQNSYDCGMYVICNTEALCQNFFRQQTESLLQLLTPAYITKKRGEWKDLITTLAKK
SENP8 block-2: blocks human SENP8 cleavage of Nedd8 substrate | Q96LD8 | 360,000 tested, 0.64% active | inhibition, % at 20 µM | recombinant SENP8, Nedd8 substrate fluorescence | AID 602440; in the data active means inhibition mostly above about 40%, no sharp cut-off; inactive means mostly below about 27%
TRAIL sens C8: sensitizes caspase-8 expressing cells to TRAIL; NB7+C8 cells + TRAIL, ATPlite viability luminescence; inhibition (viability loss, TRAIL sensitization), % at 10 µM; 360,000 tested, 1% active;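 active means compounds causing at least 50% loss of cell viability in the single-dose screen, relative to plate controls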
SENP7 inh: blocks the human protease SENP7. Q9BQF6. recombinant SENP7, Z-RLRGG-aminoluciferin luminescence, 40 min. inhibition, % at 5 µM. 330,000 tested, 1.5% active. AID 434973;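 active means inhibition above about 50% at the single test dose, limit read from the data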;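 further: plate controls were DMSO with enzyme for no effect and no enzyme buffer wells for full effect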
Target sequence (Q9BQF6 706-1050 limits assumed): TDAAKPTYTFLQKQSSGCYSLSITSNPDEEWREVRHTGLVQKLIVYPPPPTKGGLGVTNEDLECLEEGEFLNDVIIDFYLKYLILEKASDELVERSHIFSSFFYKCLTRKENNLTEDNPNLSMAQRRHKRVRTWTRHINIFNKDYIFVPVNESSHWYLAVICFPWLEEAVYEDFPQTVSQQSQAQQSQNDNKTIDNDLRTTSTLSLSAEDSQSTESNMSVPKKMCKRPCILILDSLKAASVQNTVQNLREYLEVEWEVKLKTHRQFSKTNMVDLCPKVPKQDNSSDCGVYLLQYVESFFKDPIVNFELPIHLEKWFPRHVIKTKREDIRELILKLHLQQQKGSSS
* marks the source's active call; other numbers are inactive results; / = not tested or not shown; ! = repeats disagree. A selection: hits, their analogues and other compounds. The true share with any hit is near 3%.

SMILES	PPC-1+TRAIL kill	SENP6 block	SENP8 block-1	SENP8 block-2	TRAIL sens C8	SENP7 inh
Nn1c(C2CCC2)nc2cc(Cl)ccc2c1=O	/	-7.9	-4.9	4.2	-0.1	-4.8
O=c1c2[nH]c3ccc(F)cc3c2ncn1C1CCCCC1	13.8	0.2	-9.3	-116.9	51.4*	-7.4
CC(C)(C)C(=O)Nc1ccc(S(=O)(=O)N2CCC(c3nc4ccccc4[nH]3)CC2)cc1	/	4.1	15.1	-1.5	34.2	-9.5
COc1ccc(-c2nn(-c3ccccc3)cc2C(=O)NC(=S)Nc2cc(Cl)ccc2Cl)cc1	-11.5	-7.1	2.2	20.3	34.5	-1.1
Fc1cccc(Cc2c(-c3ccc(Cl)cc3)nc3c(Cl)cc(C(F)(F)F)cn23)c1	/	/	/	-372.6	3.7	/
Cn1cccc1/C=N/NC(=O)c1ccccn1	18.8	31.0	7.9	-23.4	8.0	28.8
Cc1cccc(-n2c(C)cc(C=C3C(=O)c4ccccc4C3=O)c2C)c1	12.2	43.5	32.0	-64.1	-3.1	39.1
Nc1nc(N)c2cc(Sc3ccc4ccccc4c3)ccc2n1	33.8	-3.9	-6.0	-399.0	72.7*	-3.8
Cc1ccc(S(=O)(=O)N2CCC(C(=O)NCCc3ccc(S(N)(=O)=O)cc3)CC2)cc1	53.4*	7.5	-4.6	5.8	-5.7	-2.3
O=S(=O)(Nc1ccc(-c2nc3cccnc3s2)cc1)c1cc(F)ccc1F	9.7	58.8*	24.1	-443.0	21.6	-2.6
Cc1cc(NC(=O)C2CCCC2)nc2c1c(=O)oc1ccccc12	-12.0	-11.4	5.8	-32.1	70.6*	-6.1
CCOC(=O)C(NC(=O)c1ccccc1)C(C)(C)SCc1ccccc1 (stereo not given)	/	/	/	9.7	0.4	/
Cc1ccc(C(=O)Oc2ccc(C(=O)COC(=O)c3cnccn3)cc2)cc1	0.9	1.7	-4.1	26.3	50.6*	3.5
CCN(CC)c1ccc(NC2=C(Cl)C(=O)c3ccccc3C2=O)cc1	43.2	/	/	50.0*	44.8	/
Cc1cc(C)cc(NC(=O)c2cc(C)n(Cc3cccs3)c2C)c1	42.0	-11.2	-25.4	-4.3	51.1*	-1.7
O=C(CNC(=O)c1ccccc1F)NCc1cccnc1	/	-13.3	0.3	-5.3	-9.3	-12.9
CC(C)OC(=O)/C=C1\C[C@@H](c2ccccc2C(F)(F)F)O[C@@H](c2ccccc2C(F)(F)F)O1	/	/	/	12.7	45.3	/
COc1ccc(CN2C(=O)CCC2(C)c2nnnn2Cc2ccccc2)cc1 (stereo not given)	/	/	/	19.2	7.4	/
Cc1cc(SCC(=O)N/N=C/c2ccc(O)c(O)c2O)c(C)cc1Br	15.1	1.1	-3.0	34.7*	-2.5	2.8
O=C(CN(c1cccc(C(F)(F)F)c1)S(=O)(=O)c1ccc(Cl)c([N+](=O)[O-])c1)NCc1ccccc1	46.8	-10.3	-11.2	2.9	-5.7	-5.2
CCOc1ccc(NC(=O)CN2CCN(CC(=O)Nc3ccc4c(c3)OCCO4)CC2)cc1	-9.6	-3.4	1.2	17.9	2.1	-8.7
COc1ccc(CNC(=O)c2cc(-c3ccncc3)nc3c(C)cc(C)cc23)cc1OC	12.8	-20.8	-5.1	-71.9	-13.8	-11.3
CS(=O)(=O)Nc1cccc(NC(=O)C2Cc3c(-c4ccccc4)ccnc3O2)c1 (stereo not given)	/	/	/	-6.7	57.4*	/
CCN(CC)CCN1C(=O)/C(=C\c2ccc(Cl)c([N+](=O)[O-])c2)SC1=Nc1ccc(OC)cc1	/	37.3	27.2	14.4	88.7*	3.2
CCc1nc2ccc(C(=O)NCCNC(C)=O)cn2c1N(CC)CCOC	/	/	/	1.1	-2.8	/
SMILES	PPC-1+TRAIL kill	SENP6 block	SENP8 block-1	SENP8 block-2	TRAIL sens C8	SENP7 inh
CCNC1=C(Cl)C(=O)c2ccccc2C1=O	6.6	41.3	15.3	93.5*	2.6	30.0
CSc1nc(NCCN(C)C)c2sc3nc(-c4ccco4)c4c(c3c2n1)CCC4	/	/	/	-430.0	83.0*	/
COCCNc1ncnc2c1cnn2Cc1ccccc1Cl	/	2.0	5.2	13.8	-0.5	1.5
COc1ccccc1C(=O)NC(=Nc1nc2ccccc2o1)NC(=O)c1ccccc1OC	3.2	-1.7	-3.1	4.2	71.5*!	-3.4
CCc1ccc(/C=C2\SC(=S)N(CCCC(=O)Nc3ccccc3C(=O)O)C2=O)cc1	/	0.6	-1.6	32.0	5.3	3.8
CC(=O)Nc1ccc(S(=O)(=O)N2CCN(S(=O)(=O)c3ccc(F)c(F)c3F)CC2)cc1	/	10.1	7.9	15.7	-5.0	3.1
CCCCCCCCCCCCCCC[C@@H](O)[C@@H](N)CO	/	/	/	8.7	94.9*	/
CC(=O)c1c(C)[nH]c(C(=O)Nc2ccccn2)c1C	/	-2.6	-10.9	-11.1	51.2*	-0.2
O=C(Cc1ccccc1)NCC(=O)N/N=C/c1ccc([N+](=O)[O-])s1	/	38.8	11.6	14.7	2.7	9.6
CN=c1scc(-c2ccccc2F)n1/N=C(\C)c1cccnc1	41.9	22.3	-0.7	-12.9	62.7*	3.5
CCN(CC(=O)NC1CCS(=O)(=O)C1)S(=O)(=O)c1ccc(Cl)cc1C(F)(F)F (stereo not given)	/	-7.2	-9.6	1.3	-15.8	-4.8
CC(C)Sc1nc2sc(-c3ccccc3)cc2c(=O)n1N	36.9	-6.9	5.3	-87.6	1.6	3.9
CCCN=C1N(CC)C[C@@H]2[C@@H]3C(=O)N(Cc4ccccc4)C(=O)[C@@H]3[C@](Cc3ccccc3)(C(=O)OC)N12	/	/	/	20.7	-2.8	-6.0
CCc1ccc(/C=C\C(=O)N2CCc3ccccc3C2)cc1	7.2	60.6*	47.1	26.8	7.5	45.4
Cn1c(O)c(N=Nc2ccccc2)c2ccccc21	/	2.8	-1.3	2.9	0.3	2.2
CCc1n[n+](CC(=O)c2ccccc2)c(N)s1	64.9*	/	/	14.9	58.9*	/
CCOc1ccccc1Nc1ccc(C(=O)O)cc1NC(C)=O	54.2*	0.1	-12.1	-205.3	5.0	3.0
Fc1ccc(-c2cnc(-c3cccs3)o2)cc1	13.8	-19.3	1.4	-314.0	10.0	21.0
O=[N+]([O-])c1ccc(Sc2ccncn2)c([N+](=O)[O-])c1	/	/	/	30.0	53.0*	/
NNC(=O)c1ccc2nc(-c3ccc(Br)cc3)cn2c1	41.6	2.0	-6.5	-352.2	31.4	-9.3
Cc1nc2ncnn2c(C)c1Cc1cccc(C(F)(F)F)c1	-9.4	-5.7	2.7	7.8	-0.2	-2.1
CCOc1cc(C(=O)O/N=C(\N)c2ccccn2)cc(OCC)c1OCC	/	1.1	-2.7	5.5	61.1*	-8.1
COc1ccccc1C(=O)NC(C(=O)NCCc1nc2ccccc2[nH]1)=C(C)C	/	-6.6	4.0	-4.3	-13.2	1.2

High-throughput results from PubChem BioAssay.
